# Tests used:
# Assay in all cases: PBM binding z-score (relative to random genomic background probes); higher = stronger binding; sequences stand for … in GC…GCGATTGACAGCGTAGAATGAAGG
# [1] = system: RARb homodimer (NR concentration 270 nM)
# How it was run: (§1)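 Each nuclear receptor dimer, without ligand, was incubated for 1 h on custom Agilent 4×180K protein-binding microarrays. Binding was detected with antibodies against each partner (one per run), and scanned fluorescence was regression-normalized. The binding z-scores are referenced to random human genomic background probes.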
# [2] = system: RARg:RXRa (NR concentration 270 nM, RXRa partner concentration 90 nM)
# How it was run: as §1
# [3] = system: RARg homodimer (NR concentration 270 nM)
# How it was run: as §1
# [4] = system: RXRa DBDmut IVT, anti-RXR (DBD mutation: RXRa K156A/R161A, NR concentration 90 nM)
# How it was run: as §1
# [5] = system: RXRa homodimer (NR concentration 180 nM)
# How it was run: as §1
# [6] = system: THRa:RXRa (NR concentration 90 nM, RXRa partner concentration 90 nM)
# How it was run: as §1
# [7] = system: THRa homodimer (NR concentration 90 nM)
# How it was run: as §1
# [8] = system: VDR homodimer (NR concentration 270 nM)
# How it was run: as §1
Sequence,PBM binding z-score [1],PBM binding z-score [2],PBM binding z-score [3],PBM binding z-score [4],PBM binding z-score [5],PBM binding z-score [6],PBM binding z-score [7],PBM binding z-score [8]
ATATGTAGGTTAAGGGGCATTCAGGTTGGTTCGC,2.06,1.58,1.19,1.17,1.85,1.82,1.46,2.03
CGTCCAAGGTCAGAGGGGTCAGTGAATGCCGAGT,5.33,6.54,7.18,3.32,6.41,4.28,2.82,5.91
TCTTGTAGATCAATAGAGGATAAGAAAGTGCGCT,-0.566,0.208,0.365,0.919,0.16,1.5,-0.588,0.0606
AATAGTTGGTCAGCTGAGGTCACACACAATTCGG,4.34,4.25,4.37,1.48,4.26,4.94,5.21,3.62
CCGAGTAGGTTATTGGGCATTCAGGCAACGGTGA,0.361,0.0352,0.187,0.421,0.183,0.0204,0.103,0.256
TCTATTAGTTGATTAGGGCAACGGAAACAGCGGA,0.377,0.729,0.882,0.972,0.448,0.578,0.239,0.264
CCTTACGTGTCAAGGTTATAGCACGGGTGGTACG,1.28,1.34,1.35,-0.145,1.11,1.57,0.906,0.926
CCGATTGGGGCAAGGTTACCATAACGCACAGCCA,1,1.02,1.3,0.17,1.09,1.2,0.241,-0.398
ATCGAAAGGGCGACGAGGTGAGTATACACCGTTT,1,1.16,1.28,-0.425,0.969,1.99,0.542,0.597
GTTTACGGGTCAAAGGTTATAGCATGAATAGAAT,3.41,6.91,5.26,2.06,9.23,3.94,0.0413,1.99
GGAACGTGGGCAAAGTTGATAGCATCTGTCGACG,-0.345,-0.158,-0.178,-0.177,-0.03,-0.579,-0.838,-0.389
CAGCCTAGGTCAGGGCGAGTATAGGAGGAACGTT,2.44,3.08,3.72,0.0681,1.76,2.03,0.0582,-0.499
TAACCTAGGTCATGCGGGCCAGTATAGTGTCGGC,3.44,4.53,4.39,1.15,3.58,3.32,1.23,1.05
TCGAGTAGGTTAGTGGCATTCAGAATGGCGTCGA,-0.183,-0.478,-0.516,0.0324,-0.235,-0.441,-0.559,-0.54
GCATATAGGTAATACAAGGTGATAGTCCGATTGT,-0.0222,0.537,0.59,0.172,0.526,3.48,0.413,-0.123
TCGTATAGGTAAATGCTAGGTGAAAGTCCGATCT,0.475,0.402,0.0931,1.07,0.407,1.48,0.325,-0.0661
GCTGCTAGGTCAACTGATTGTCAGCTAAAGCTCG,3.35,4.28,4.95,1.3,2.55,2.89,0.691,0.00113
TCTTGTAGATCAAAGGCTAAGAAAGCCGAAGCCT,-0.521,-0.216,-0.29,0.467,0.315,-0.446,-0.464,-0.345
TCCAGTTGGTCAAAGGTCACACACTCGAAATGCG,4.95,7.17,6.07,2.25,7.96,4.08,2.47,2.99
TCAAGTAGGTTACCAATGGGGCATTCAGCTTTCT,1.04,1.42,0.77,1.45,0.978,0.342,-0.498,-0.25
CCTAACAGGCCAATCTGGGTCACTCAAGGCTTGA,2.38,1.47,1.75,0.498,0.758,3.85,0.717,0.191
CATACAGGGTCAGCTACGCCAGAGTAGGGACGGC,2.9,4.44,4.43,1.69,4.11,2.73,0.834,1.09
AATACAGGGTCATCGTAGGCCAGAGTCCGCACAG,3.75,5.73,5.28,3.35,6.62,4.68,1.62,3.38
CCGACTGTGGCATAAGGTTACCATAAGCCAGCCC,1.24,0.6,0.353,0.486,0.923,2.37,1.7,-0.189
GGAACGAGGGCACTCGAGTTGATAGCATGGCGAT,0.585,0.902,1.45,2.21,0.67,2.41,-0.47,1.75
GCTGCTAGGTCAACTGATCGTCAGCTAAAGCTCG,3.16,4.5,5.79,1.38,2.8,2.73,0.546,-0.532

Sequence,PBM binding z-score [1],PBM binding z-score [2],PBM binding z-score [3],PBM binding z-score [4],PBM binding z-score [5],PBM binding z-score [6],PBM binding z-score [7],PBM binding z-score [8]
ATATGTAGGTTAGCTGGGGTCATTCTGACTAGGC,3.66,3.88,2.79,2.08,5.12,5.12,3.04,5.3
GCATACAGGTGAAACGCAGGTAACTCAGGGTGGC,0.299,1.03,0.276,-0.217,0.854,1.42,-0.151,-0.463
CCTTGTTGGTCAGGAGGTCACACACCGGATATGA,4.42,4.76,4.32,0.608,4.89,3.33,2.47,2.17
CAAACTAGGTCAAGGTCGAAGTCGGTTTGTGCCA,3.74,4.38,5.12,2.45,3.49,3.55,2.45,2.48
TCTGCTAGGTCAGTTGGTCAGCTACCGAGCTGCC,2.77,2.45,3.07,0.34,0.83,1.22,-0.00528,-0.907
CCGAGTAGGTTATGGGGCATGCAGGCAACGGTGA,1.15,0.72,0.548,-0.675,0.867,0.102,-0.321,-0.0729
TCATATAGGTAATACAGGAGAAAGTCGGCATCTA,-0.136,0.519,0.598,1.48,0.686,0.0311,0.0486,0.233
CAAACTAGGTCAAAGGTCGAAGTCGAGCCAACCA,3.9,7.26,5.75,2.51,8.7,4.01,0.604,1.73
ATCGAAAGGTCGAAGGTGAGTTTACCCACCCGAA,2.62,4.3,3.49,1.41,5.2,2.45,0.143,3.11
GCTGTTAGGTCAACTGATGGTCAGCTAAAGCTCG,3.65,5.62,5.67,2.11,3.51,3.62,2.59,0.277
CCGAGTTGGTCAGGAGGTCACACACCGGATATGA,4.31,5.33,4.41,1.8,4.96,3.47,2.02,3.09
TCGAGCAGGCCAGAGGGTCACTCAAGAGGTACGG,2.68,2.77,2.03,-0.586,2.65,1.51,-0.421,0.462
CCGACTGAGGCAGAAAGGTTACCATACCATCCGG,2.04,1.26,0.925,-0.0333,1.87,1.06,-0.0968,-0.0311
GCTTACGGGTCAAAGCTTATAGCATGAATAGAAT,2.29,4.92,4.8,2.48,5.91,2.12,-0.718,0.809
TCTTGCAGGCCAGAGGGTCACTCAAGAGGTACGG,2.73,2.73,2.38,0.074,2.37,1.79,-0.22,0.546
ATCTCTAGGTAAAGACAGTTCAGTGAATGCAAAT,0.886,0.452,0.798,0.247,0.363,1.05,0.425,1.14
GCTTACGCGTCAAAGGTTATAGCATGAATAGAAT,0.965,1.43,0.64,0.189,3.35,1.65,-0.774,-0.203
GCATATAGGTATTACAAGGTGAAAGTCCGATTGT,0.63,0.464,0.464,0.414,0.523,3.76,1.14,-0.251
CCGTACGGGTCACTGACAGGTTATAGCATTTGGA,3.2,6.14,4.89,1.07,5.53,2.97,-0.108,0.766
TCTTGTAGATCAACTGGAGGTTAAGAAAGATCGA,0.645,1.23,0.313,0.336,0.971,1.1,-0.207,-0.0194
AGTCAAAGTTCAGGACGAGGTAGCGTAAAGCACG,2.76,4.44,4.55,2.81,2.93,2.9,0.672,2.05
CAGAGTAGGTTATGGGGCATTCAGGCAACGGTGA,1.24,0.814,0.945,-0.321,0.947,0.691,0.428,0.315
GCTTTCGGGTCAAAGGTTATAGCATGAATAGAAT,3.37,7.01,5.04,2.52,9.55,4.61,2.14,2.16
GCGACTGGGGTAAAGCAGGTTACCATAAGGTTGG,0.792,0.464,0.108,-0.286,1.03,2.59,0.334,-0.11
CGAACTAGGTCAGATCAGGACAGTGAAGGATGAT,2.33,2.68,4.03,0.645,1.52,4.73,1.25,-0.038
TCTGCTGGGTCAGTTGGTCAGCTAACGAGCTGCC,2.12,2.77,2.99,0.212,1.06,0.669,-0.537,-0.562

# Source: the supplement of paper PMC6555819
